This passage reports Potency results from PubChem BioAssay (NCATS).

Inconclusive results are not listed. A call without a number means that no potency is given here. Calls of active or inactive are those of the source. The call rests on the fitted dose curve; in most records, active means well fitted inhibition curve with a large enough effect; inconclusive means small, poorly fitted or top-dose-only effect; inactive means flat fitted curve, though single readings scatter.
Potency means the concentration at half of the fitted maximal effect.

Sequence of Glutathione peroxidase 1 (Homo sapiens) (P07203 whole entry, looked up): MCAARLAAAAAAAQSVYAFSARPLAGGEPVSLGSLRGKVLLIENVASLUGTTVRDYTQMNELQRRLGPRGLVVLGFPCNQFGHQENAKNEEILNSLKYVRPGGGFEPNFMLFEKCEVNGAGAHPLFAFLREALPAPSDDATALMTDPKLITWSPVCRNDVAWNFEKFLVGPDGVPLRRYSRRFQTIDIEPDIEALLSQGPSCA

This test deals with Glutathione peroxidase 1 (Homo sapiens) (UniProt P07203). The test is described as follows: Primary qHTS Assay for Inhibitors of Recombinant Selenoprotein Glutathione Peroxidase 1 (GPX1) (AID 1845191). Further: nearly all actives have a fitted effect of over 65% in size. The following applies: recombinant GPX1, GR-coupled NADPH fluorescence, 15 min; series mostly up to 48.8 µM. The source says:
Assay Provider: Elias S.J. Arner MD PhD.
Department of Medical Biochemistry and Biophysics
Karolinska Institutet, Solna, Stockholm, Sweden
Selenoprotein glutathione peroxidases (GPX), like the ubiquitously expressed GPX1 and the ferroptosis modulator GPX4, enact their antioxidant activities by reducing hydroperoxides using glutathione. […] GPX1 and GPX4 inhibitors have thus shown promise as anti-cancer agents. Existing inhibitors are often promiscuous, or modulate GPX activity only indirectly, so novel direct inhibitors identified through screening against GPX1 and GPX4 could be valuable. Here, we developed optimized glutathione reductase (GR)-coupled GPX assays for the biochemical high-throughput screen (HTS) of almost 12,000 compounds with known mechanisms of action. Initial hits were triaged using a GR counter-screen, assessed for isoform specificity using a separate GPX2 assay, and were assessed for general selenocysteine-targeting activity using a thioredoxin reductase (TXNRD1) assay. With this suite of assays, we identified novel GPX1/GPX2- and GPX4-specific inhibitors and can here present a validated pipeline for future discovery research for selenoprotein-targeting agents.
SEQUENCE No. (e.g., 1, 2, 3, etc.); […] (e.g., Cells, Incubation, Reagent, etc.); VALUE; DESCRIPTION.
1; Reagent 1; 3 uL; GPx1 enzyme or no enzyme control in 1536-well, black, solid Greiner assay plate.
2; Compound; 25 nL; Kalypsis pin tool (Wako USA) equipped with a 1536-well pin head.
3; Incubation; 30 min; room temperature.
4; Reagent 2; 1 uL; 10 nM GPX1, 1 mM GSH, 0.5 mM CHP, 0.5 mM NADPH, 100 nM GR, 0.01% BSA substrate
5; Detection; Fluorescence; ViewLux microplate reader, excitation 340 nm and emission 450 nm.
6; Incubation; 15 min; room temperature.
7; Detection; Fluorescence; ViewLux microplate reader, excitation 340 nm and emission 450 nm.
NOTES (numbers refer to Sequence numbers above)
1. 3 uL of 16.66 nM GPX1 and 0.016% BSA in assay buffer (50 mM Tris-HCl, 2 mM EDTA (pH 7.5), 150 mM NaCl) was added to columns 3-48 of 1536-well assay plates using a BioRAPTR Flying Reagent Dispenser (Let's Go Robotics (LGR), Carlsbad, CA). A no-enzyme control (0.01% BSA in TES assay buffer) was added to columns 1-2.
2. 25 nL of test compounds and DMSO controls were added to each well with a pin tool (Kalypsys).
3. The assay plates were incubated for 30 minutes at room temperature.
4. 1 uL of master mix (500 nM glutathione reductase (GR), 5 mM reduced glutathione (GSH), 2.5 mM NADPH in assay buffer) was added. 1 uL of cumene hydroperoxide (CHP) ([2.5 mM] in 50% EtOH) was then added within 5 minutes to initiate the reaction. Final concentrations were: 10 nM GPX1, 1 mM GSH, 0.5 mM CHP, 0.5 mM NADPH, 100 nM GR, 0.01% BSA.
5. Initial fluorescence readout (t=0) at 340/450 nm was measured using a ViewLux multimodal detector (PerkinElmer, Waltham, MA).
7. Endpoint fluorescence readout (t=15) at 340/450 nm was measured 15 min after room temperature incubation.
For orientation: In qHTS, concentration-response curves come from the screen itself.
As for `CC(C)C[C@H](NC(=O)[C@@H](O)[C@H](N)Cc1ccccc1)C(=O)O`, the Potency result is “inactive”.
In the case of `CCCC(CCC)C(=O)O`, the Potency entry was “inactive”.
The same measure for `CN([C@@H](Cc1ccc(OS(=O)(=O)c2cccc3cnccc23)cc1)C(=O)N1CCN(c2ccccc2)CC1)S(=O)(=O)c1cccc2cnccc12`: “inactive”; for `CCn1c(-c2nonc2N)nc2c(C#CC(C)(C)O)ncc(OC[C@H]3CCCNC3)c21`: “inactive”; for `O=c1[nH]cnc2[nH]ncc12`: “inactive”.
`CC(C)(N)C(=O)N[C@H](COCc1ccccc1)C(=O)N1CCC2(CC1)CN(S(C)(=O)=O)c1ccccc12`: the Potency entry is “inactive”.
For `O=C(c1cc(Cc2n[nH]c(=O)c3ccccc23)ccc1F)N1CCN(C(=O)C2CC2)CC1`, the Potency entry was “inactive”.
Next, `O=C(Nc1nc2ccccc2n1CCN1CCOCC1)c1cccc([N+](=O)[O-])c1`: “inactive”.
Take `Nc1nc2[nH]cc(CCc3ccc(C(=O)N[C@@H](CCC(=O)O)C(=O)O)cc3)c2c(=O)[nH]1`: the Potency result was “inactive”.
The same measure for `CCCn1c(=O)c2[nH]c(C34CC5CC3C[C@@H](C5)C4)nc2n(CCC)c1=O`: “inactive”; for `OC(CN1CCC(Cc2ccc(F)cc2)CC1)c1ccc(Cl)cc1` (stereo not given): “inactive”.
Next, `N#CC[C@H](C1CCCC1)n1cc(-c2ncnc3[nH]ccc23)cn1`: 25.5 µM (active); `CNC(=O)c1ccc(N2C(=S)N(c3ccc(C#N)c(C(F)(F)F)c3)C(=O)C2(C)C)cc1F`: “inactive”.
The same measure for `CS(=O)(=O)c1cccc(CNc2nc(Nc3ccc4c(c3)CCC(=O)N4)ncc2C(F)(F)F)c1`: “inactive”; for `CCCc1nn(C)c2c(=O)[nH]c(-c3cc(S(=O)(=O)N4CCN(C)CC4)ccc3OCC)nc12`: “inactive”.
For the compound `O=C1CCc2cc(OCCCCc3nnnn3C3CCCCC3)ccc2N1`, the Potency entry was “inactive”.
For `S=C(NCc1ccc2c(c1)OCO2)N1CCN(c2ncnc3c2oc2ccccc23)CC1`, the Potency result is “inactive”.
The same measure for `CCC(C)N(C)C(=O)c1cc2ccccc2c(-c2ccccc2Cl)n1` (stereo not given): “inactive”; for `Oc1ccc(C2CNCCc3c2cc(O)c(O)c3Cl)cc1` (stereo not given): “inactive”.
The same measure for `Cn1cc(-c2ccc3nnc(C(F)(F)c4ccc5ncccc5c4)n3n2)cn1`: “inactive”; for `CC(C[N+](C)(C)C)OC(N)=O` (stereo not given): “inactive”; for `O=c1n(CCCN2CCN(c3cccc(Cl)c3)CC2)nc2ccccn12`: “inactive”.
Next, `CN1CCN(CCCN2c3ccccc3Sc3ccc(C(F)(F)F)cc32)CC1`: “inactive”; `CCc1cncnc1N1CCN(Cc2nc3ccc(C(F)(F)F)cc3[nH]2)CC1`: “inactive”; `NNCCc1ccccc1`: “inactive”.
On to `CCCCNc1cc(C(=O)O)cc(S(N)(=O)=O)c1Oc1ccccc1`, for which the Potency result was “inactive”.
Next, `COc1cc(Nc2ncc3c(n2)-c2ccc(Cl)cc2C(c2c(F)cccc2OC)=NC3)ccc1C(=O)O`: “inactive”; `C[C@]1(c2nc3c(C(N)=O)cccc3[nH]2)CCCN1`: “inactive”; `CCC(=O)N[C@H]1CC[C@H](C(=O)N(C)c2ccc(-c3nc4ccccc4o3)cc2)C1`: “inactive”.
Next, `Cc1ccc(N(CC2=NCCN2)c2cccc(O)c2)cc1`: “inactive”; `Cc1cccc(-c2nn(C(=S)Nc3ccccc3)cc2-c2ccnc3ccccc23)n1`: “inactive”; `Oc1cccc(-c2nc(N3CCOCC3)c3oc4ncccc4c3n2)c1`: “inactive”.
The same measure for `CCCS(=O)(=O)Nc1ccc(F)c(C(=O)c2c[nH]c3ncc(Cl)cc23)c1F`: “inactive”.
Consider `Cc1ccccc1C(OCCN(C)C)c1ccccc1` (stereo not given), for which the Potency entry was “inactive”.
For `CCc1cc(Nc2nccc(-c3c(-c4ccc(OC)c(C(=O)Nc5c(F)cccc5F)c4)nc4ccccn34)n2)c(OC)cc1N1CCC(N2CCN(S(C)(=O)=O)CC2)CC1`, the Potency result was “inactive”.
Next, `COc1cc2nccc(Oc3ccc(NC(=O)NC4CC4)c(Cl)c3)c2cc1C(N)=O`: “inactive”.
Next, `N[C@@H]1CONC1=O`: “inactive”.
Next, `CC[C@@H](C)[C@H](NC(=O)[C@H](CC1CCCCC1)NC(=O)c1ccno1)C(=O)N1CCC2(CCc3ccccc32)CC1`: “inactive”.
Consider `CO[C@@H]1[C@H](N(C)C(=O)c2ccccc2)C[C@H]2O[C@]1(C)n1c3ccccc3c3c4c(c5c6ccccc6n2c5c31)C(=O)NC4`, for which the Potency entry was “inactive”.
Next, `Cc1oncc1C(=O)Nc1ccc(C(F)(F)F)cc1`: “inactive”.
